Data taken from PubChem BioAssay AID463173 (ICCB-Longwood Screening Facility, Harvard Medical School, 2010).
Among all 52,000 compounds or so, about 4,300 (8.3%) were called active. Shown is part of a subset that was picked to be rich in actives. Unmarked numbers belong to inactive results. Rule as the data show it: active = survival mostly below about 52% (no sharp cut-off); inactive = mostly above about 56%.

These compounds were tested on DeltatarO mutant (assay: growth inhibition of S. aureus wild type versus tarO mutant, primary screen, teichoic acid synthesis inhibitors, RN4220, OD600 (AID 463173)). Details: OD600, 18 h, stronger effect = lower value, screened at 18.75 µg/mL (by protocol).

Row | SMILES | survival
1 | COc1ccccc1NC(=O)c1ccccc1C(=O)O | 82%
2 | Cc1csc2nc(COC(=O)c3cccc(NC(=O)COc4ccccc4Cl)c3)cc(=O)n12 | 88%
3 | CCOc1ccc(S(=O)(=O)N(CC(=O)NCc2ccccc2OC)c2ccccc2)cc1 | 37% (active)
4 | O=C(Nc1ccc(F)cc1)c1nc(SCc2ccccc2F)ncc1Cl | 99%
5 | COc1ccc(-c2csc3ncnc(Nc4cccc(OC)c4)c23)cc1 | 69%
6 | CCc1ccc(NC(=O)CSC2=Nc3ccccc3C3=NC(CC(=O)NC4CCCCC4)C(=O)N23)cc1 (stereo not drawn) | 86%
7 | CN(C)c1ccc(/C=C(/NC(=O)c2ccccc2)C(N)=O)cc1 | 86%
8 | CCSc1nc2n(n1)C(c1ccc(C(=O)O)cc1)C(C(=O)Nc1ccccc1C)=C(C)N2 (stereo not drawn) | 84%
9 | COc1ccc(-n2c(SCc3nc(-c4ccc(C)cc4)no3)nnc2-c2ccccc2)cc1 | 60%
10 | Oc1c(C(c2ccccc2F)N2CCN(c3ccccc3F)CC2)sc2nc(-c3ccco3)nn12 (stereo not drawn) | 87%
11 | O=C(NCCCCc1ccccc1)c1nn(-c2ccccc2)nc1CO | 58%
12 | CC(C)(C)c1ccc(C(=O)NC2CCSC2=O)cc1 (stereo not drawn) | 92%
13 | O=C(Nc1ccc(Cl)c(C(F)(F)F)c1)c1ccc2c(c1)CCN2S(=O)(=O)c1ccccc1 | 43% (active)
14 | Cc1ccccc1-c1noc(CCC(=O)Nc2cccc(C)c2C)n1 | 88%
15 | O=C(Nc1cnn(Cc2ccc(Cl)cc2Cl)c1)c1noc2c1CCc1ccccc1-2 | 47% (active)
16 | CCCC(CCC)C(=O)Nc1ccc(NC(=O)c2ccco2)cc1 | 98%
17 | O=S(=O)(c1cccc(Cl)c1)c1nnn2c1nc(NC1CCCCCC1)c1sccc12 | 106%
18 | COc1ccccc1-c1nc(SCC(=O)c2ccccc2)n[nH]1 | 53% (active)
19 | CCCCCOc1ccc(/C=C/C(=O)Nc2sc3c(c2C(=O)OCC)CCC3)cc1OC | 66%
20 | CCc1ccc(-c2nn(CC(=O)NC3CCCCC3)c3c2cnc2ccc(C)cc23)cc1 | 69%
21 | COc1ccc(Cl)cc1NC(=O)[C@H]1O[C@@H]2OC(C)(C)O[C@@H]2[C@H]2OC(C)(C)O[C@H]21 | 83%
22 | Cc1c(C)c2cc3c(c(C)c2oc1=O)OCN(CCc1ccccc1)C3 | 77%

Row | SMILES | survival
23 | O=S(=O)(c1ccc(Cl)cc1)c1nc(-c2cccs2)oc1N1CCCCC1 | 45% (active)
24 | CCOC(=O)c1c(C)oc2ccc(N(C(=O)c3ccncc3)S(=O)(=O)c3ccc(F)cc3)cc12 | 28% (active)
25 | Cc1ccc(N(CC(=O)N2CCN(c3cccc(Cl)c3)CC2)S(=O)(=O)c2c(C)noc2C)cc1 | 73%
26 | Cc1ccccc1CSc1nc2ccsc2c(=O)n1CCC(C)C | 68%
27 | Cc1cccc(N(CC(=O)Nc2cccc(Cl)c2C)S(C)(=O)=O)c1C | 61%
28 | COc1ccc(C2CC(=O)N(Cc3cccc(F)c3)c3ccccc3S2)cc1 (stereo not drawn) | 47% (active)
29 | CC(CCc1ccccc1)NC(=O)Cn1ncc2c3ccccc3n(Cc3cccc(Cl)c3)c2c1=O (stereo not drawn) | 95%
30 | CCc1cccc(CC)c1NC(=O)c1ccc2c(c1)CCN2S(=O)(=O)c1ccccc1 | 60%
31 | COc1ccc(CCNC(=O)CCc2c(C)nc3c(c(C)nn3-c3ccc(C)cc3)c2C)c(OC)c1 | 107%
32 | CC(=O)c1cccc(N(C(=O)Cn2nnc3ccccc32)C(C(=O)NCc2ccccc2)c2ccc(F)cc2)c1 (stereo not drawn) | 85%
33 | CC(C)(C)OC(=O)N1CCC(c2c(C(=O)NCc3ccccn3)cnn2-c2ccccc2)CC1 | 101%
34 | COc1ccc(OC)c(CNC(=O)CSc2c3c(nc4cc(Cl)ccc24)CCCC3)c1 | 68%
35 | N#C/C(=C/c1cccs1)C(N)=S | 99%
36 | CCc1ccc(C2=CC(c3cccc(C)c3)n3c(nc4ccccc43)N2)cc1 (stereo not drawn) | 80%
37 | Cc1cccc(N2CCN(C(c3nnnn3C3CCCC3)C(C)C)CC2)c1C (stereo not drawn) | 79%
38 | O=C(Cn1nc(-c2ccccc2)c2c(c1=O)CCCC2)Nc1ccc(F)c(Cl)c1 | 23% (active)
39 | NCCS(=O)(=O)N1CCCC1 | 88%
40 | Cc1cc(NC(=O)CCc2nc3cccnc3n2-c2ccccc2)ccc1Br | 31% (active)
41 | COc1ccc(-n2c(-c3ccc(C)cc3)cc3c2CC(C)(C)CC3=O)c(OC)c1 | 101%
42 | Cc1cccc(C(=O)Nc2nnc(S(=O)(=O)N3CCC(C)CC3)s2)c1 | 35% (active)
43 | Cc1cc(NC(=O)C2CCC(CNS(=O)(=O)c3ccc(Br)s3)CC2)ccc1Br (stereo not drawn) | 93%
44 | Cc1ccc(NC(=O)/C(C#N)=C/c2ccc(C)o2)cc1 | 79%

Row | SMILES | survival
45 | CCOC(=O)CCNC(=O)N1CCN(S(=O)(=O)c2ccc3c(ccn3C)c2)CC1 | 89%
46 | Cc1ccc(NC(=O)CSc2nc3ccccc3nc2Cc2ccccc2F)cc1F | 107%
47 | Cc1ccc(C(=O)N2CCC(C(=O)O)CC2)cc1 | 90%
48 | COC(=O)c1ccc(NC(=O)CSc2nnc3c4ccccc4n(C(C)C)c3n2)cc1 | 52%
49 | O=C(CSc1nc(=O)n(CCN2CCOCC2)c2c1CCC2)Nc1ccc(F)cc1F | 124%
50 | CC(=O)N(Cc1ccccc1)Cc1cc2cc(C)ccc2n2nnnc12 | 77%
51 | Cc1cccc(C)c1NC(=O)C(C)Sc1n[nH]c(-c2ccncc2)n1 (stereo not drawn) | 76%
52 | CCc1ccccc1NS(=O)(=O)c1ccc2[nH]cc(C(=O)NC3CCCC3)c(=O)c2c1 | 33% (active)
53 | CCCN1C2CCCC1CC(NC(=O)NC1CCCCC1)C2 (stereo not drawn) | 59%
54 | FC(F)(F)COc1nc(OCC(F)(F)F)nc(OCC(F)(F)F)n1 | 74%
55 | O=C(Nc1ccc(Cl)cc1)C1CCN(S(=O)(=O)c2ccc(Br)s2)CC1 | 47% (active)
56 | Cc1ccc(N2CCN(C(=O)c3nn(C)c4c3CS(=O)(=O)c3ccccc3-4)CC2)c(C)c1 | 77%
57 | O=C(COc1ccc(F)cc1)NCCc1nc2ccccc2[nH]1 | 57% (active)
58 | CCOc1ccccc1NC(=O)c1c(NC(=O)Cc2ccc(OC)cc2)sc2c1CCC2 | 61%
59 | CCN(CC)Cc1ccc(C(=O)O)o1 | 97%
60 | COc1cccc(-c2ncnn2-c2sc3c(c2C#N)CCCCC3)c1OC | 86%
61 | COc1cc2ccccc2cc1C(=O)Nc1ccc2oc(-c3ccc(F)cc3)nc2c1 | 43% (active)
62 | COc1ccc2c(c1)-c1nc(NC(=O)c3cc(OC)c(OC)c(OC)c3)sc1CC2 | 57%
63 | O=C(CSc1nc2c(oc3ccccc32)c(=O)n1-c1ccccc1)Nc1ccc(F)c(Cl)c1 | 86%
64 | Cc1ccc(-n2ncc3c(Nc4cccc(C)c4C)ncnc32)cc1 | 94%
65 | COc1ccc(CNc2nc(-c3ccco3)nn2C(=O)CC(C)C)cc1 | 103%
66 | Cc1[nH]c2c(C)cccc2c1CCNC(=O)c1cc2ccccc2oc1=O | 86%

Row | SMILES | survival
67 | CCOc1ccc(-c2cnc(NCc3ccc(C(F)(F)F)cc3)n2C)cc1 | -3% (active)
68 | O=C(Nc1nnc(S(=O)(=O)N2CCCCCC2)s1)c1ccccc1Cl | 38% (active)
69 | CCOc1cc(CNC(=O)Cn2c(=O)c3cccn3c3ccc(F)cc32)cc(OCC)c1OCC | 50%
70 | O=C(Cn1cnc2onc(-c3ccc(F)cc3)c2c1=O)N1CCN(c2ccccc2F)CC1 | 76%
71 | COCCNC(=O)Cn1nc(N2CCN(c3ccccc3OC)CC2)ccc1=O | 94%
72 | CONc1nc(NC(C)(C)C)nc(OCC#N)n1 | 97%
73 | Cc1cc(Oc2nc3ccccn3c(=O)c2/C=C(\C#N)c2nc3ccccc3s2)ccc1Cl | 63%
74 | CC(C)N1CC(C(=O)Nc2ccccc2)CC1=O (stereo not drawn) | 73%
75 | CCC(=O)N1c2ccccc2CC1C(=O)NCCN1CCN(c2cccc(C)c2C)CC1 (stereo not drawn) | 77%
76 | CCN(C(=O)CSc1nnc(Cn2nnc3ccccc32)o1)c1nc(-c2ccccc2)cs1 | 80%
77 | O=C(CSc1ccc2ccccc2n1)Nc1nsc(-c2ccc(Cl)cc2)n1 | 57%
78 | CCOC(=O)C1CCCN(c2c(C(=O)c3ccccc3)cnc3ccc(F)cc23)C1 (stereo not drawn) | 35% (active)
79 | Clc1ccccc1CSc1nnc(C2CCNCC2)o1 | 89%
80 | COc1ccc2nc(NC(=O)c3cc(=O)c4ccccc4o3)sc2c1 | 50%
81 | CCc1ccc(C(=O)CC2(O)C(=O)N(C(C)C)c3ccccc32)cc1 (stereo not drawn) | 79%
82 | COc1ccc(Cc2nc3ccc(C(=O)NCCc4ccc(Cl)cc4)cc3o2)cc1 | 75%
83 | CCN(c1ccccc1)S(=O)(=O)c1nnc(NC(=O)c2ccccc2)s1 | 38% (active)
84 | Cc1cccc(Cn2cc(C(=O)Nc3cc(F)ccc3F)ccc2=O)c1 | 74%
85 | Cc1ccccc1NS(=O)(=O)c1nnc(NC(=O)c2ccco2)s1 | 88%
86 | CCOc1ccc(CNC(=O)c2cc3c(s2)-c2ccccc2OC3)cc1 | 71%
87 | Fc1ccc(NCc2nc3ccccc3n2CCOc2ccccc2Cl)cc1 | 91%
88 | O=C(Nc1ccccc1-c1nc2ccccc2s1)c1ccc(F)cc1 | 81%
